Source: PubChem BioAssay AID1159580 (chemical genetic matrix, 2015)
The whole screen tested about 5,500 compounds, of which about 2,000 (36%) were called active. Not shown: some 18% with an inconclusive outcome. Cut-off read from the data, not from the text of the source: active = normalized growth mostly below about 0.91 (no sharp cut-off); inconclusive = no clear call, values can overlap the other calls; inactive = mostly above about 0.92. The list shows a part of the results.

Assay: chemical genetic growth profiling, strain panel (AID 1159580);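 note: tested at 20 µM; growth read once vehicle control cultures reached saturation at 30 °C; 1 = growth at the plate median or of vehicle wells; lower values mean less growth of the strain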
Details: growth OD

Measured: normalized growth

COc1cc(C/C=C/c2ccccc2)c(OC)cc1O
inactive: S. cerevisiae deletion strains, locus YJR066W, strain TOR1, hits give low values 0.989 | S. cerevisiae deletion strains, locus YJR075W, strain HOC1, hits give low values 0.935 | S. cerevisiae deletion strains, locus YKL009W, strain mrt4, hits give low values 1.01 | S. cerevisiae deletion strains, locus YKL068W, hits give low values 0.954 | S. cerevisiae deletion strains, locus YKL085W, strain MDH1 (second series), hits give low values 0.965 | S. cerevisiae deletion strains, locus YKL085W, strain MDH1, hits give low values 0.965 | S. cerevisiae deletion strains, locus YKL160W, strain elf1, hits give low values 0.95 | S. cerevisiae deletion strains, locus YKR001C, strain vps1, hits give low values 0.969 | S. cerevisiae deletion strains, locus YKR026C, strain gcn3, hits give low values 0.956 | S. cerevisiae deletion strains, locus YKR091W, strain srl3, hits give low values 0.954 | S. cerevisiae deletion strains, locus YLL001W, strain dnm1, hits give low values 0.926 | S. cerevisiae deletion strains, locus YLL026W, hits give low values 0.962 | S. cerevisiae deletion strains, locus YLL041C, strain sdh2, hits give low values 0.949 | S. cerevisiae deletion strains, locus YLR027C, strain aat2, hits give low values 0.942 | S. cerevisiae deletion strains, locus YLR039C, strain RIC1, hits give low values 0.91 | S. cerevisiae deletion strains, locus YLR058C, strain SHM2, hits give low values 0.987 | S. cerevisiae deletion strains, locus YLR102C, strain apc9, hits give low values 0.964 | S. cerevisiae deletion strains, locus YLR113W, strain HOG1, hits give low values 1.01 | S. cerevisiae deletion strains, locus YLR221C, strain rsa3, hits give low values 1 | S. cerevisiae deletion strains, locus YLR258W, strain gsy2, hits give low values 0.943 | S. cerevisiae deletion strains, locus YLR262C, strain YPT6 (second series), hits give low values 0.95 | S. cerevisiae deletion strains, locus YLR262C, strain YPT6, hits give low values 0.967 | S. cerevisiae deletion strains, locus YLR268W, strain sec22, hits give low values 1 | S. cerevisiae deletion strains, locus YLR320W, strain mms22, hits give low values 0.982 | S. cerevisiae deletion strains, locus YLR330W, strain CHS5, hits give low values 0.964 | S. cerevisiae deletion strains, locus YLR342W, strain FKS1 (second series), hits give low values 1.05 | S. cerevisiae deletion strains, locus YLR342W, strain FKS1, hits give low values 0.949 | S. cerevisiae deletion strains, locus YLR357W, strain rsc2, hits give low values 0.883 | S. cerevisiae deletion strains, locus YLR370C, strain arc18, hits give low values 0.965 | S. cerevisiae deletion strains, locus YLR384C, strain iki3, hits give low values 0.98 | S. cerevisiae deletion strains, locus YLR418C, strain cdc73, hits give low values 0.883 | S. cerevisiae deletion strains, locus YML016C, strain PPZ1, hits give low values 0.963 | S. cerevisiae deletion strains, locus YML032C, strain rad52, hits give low values 1.02 | S. cerevisiae deletion strains, locus YML120C, strain ndi1, hits give low values 0.922 | S. cerevisiae deletion strains, locus YML124C, strain tub3, hits give low values 0.941 | S. cerevisiae deletion strains, locus YMR058W, strain fet3, hits give low values 0.923 | S. cerevisiae deletion strains, locus YMR078C, strain ctf18, hits give low values 0.956 | S. cerevisiae deletion strains, locus YMR125W, strain sto1, hits give low values 0.898 | S. cerevisiae deletion strains, locus YMR129W, hits give low values 0.96 | S. cerevisiae deletion strains, locus YMR205C, strain PFK2, hits give low values 0.914 | S. cerevisiae deletion strains, locus YMR223W, strain ubp8, hits give low values 0.983 | S. cerevisiae deletion strains, locus YMR231W, strain pep5, hits give low values 0.978 | S. cerevisiae deletion strains, locus YMR307W, strain GAS1, hits give low values 1.04 | S. cerevisiae deletion strains, locus YNL067W, strain RPL9B, hits give low values 0.966 | S. cerevisiae deletion strains, locus YNL128W, strain TEP1, hits give low values 0.944 | S. cerevisiae deletion strains, locus YNL183C, strain NPR1, hits give low values 1 | S. cerevisiae deletion strains, locus YNL209W, strain ssb2, hits give low values 0.97 | S. cerevisiae deletion strains, locus YNL233W, strain BNI4, hits give low values 0.945 | S. cerevisiae deletion strains, locus YNL248C, strain rpa49, hits give low values 0.95 | S. cerevisiae deletion strains, locus YNL271C, strain bni1, hits give low values 0.926 | S. cerevisiae deletion strains, locus YNL298W, strain CLA4, hits give low values 0.986 | S. cerevisiae deletion strains, locus YNL307C, strain MCK1, hits give low values 0.955 | S. cerevisiae deletion strains, locus YNL322C, strain KRE1 (second series), hits give low values 0.969 | S. cerevisiae deletion strains, locus YNL322C, strain KRE1, hits give low values 0.962 | S. cerevisiae deletion strains, locus YNR049C, strain mso1, hits give low values 0.962 | S. cerevisiae deletion strains, locus YNR052C, strain pop2, hits give low values 0.969 | S. cerevisiae deletion strains, locus YOL006C, strain TOP1, hits give low values 1.23 | S. cerevisiae deletion strains, locus YOL012C, strain htz1 0.65 | S. cerevisiae deletion strains, locus YOL147C, strain pex11, hits give low values 0.963 | S. cerevisiae deletion strains, locus YOR001W, strain rrp6, hits give low values 0.982 | S. cerevisiae deletion strains, locus YOR061W, strain CKA2, hits give low values 0.965 | S. cerevisiae deletion strains, locus YOR069W, strain VPS5, hits give low values 0.955 | S. cerevisiae deletion strains, locus YOR070C, strain gyp1, hits give low values 0.981 | S. cerevisiae deletion strains, locus YOR080W, strain dia2, hits give low values 0.959 | S. cerevisiae deletion strains, locus YOR083W, strain WHI5, hits give low values 0.934 | S. cerevisiae deletion strains, locus YOR106W, strain vam3, hits give low values 0.882 | S. cerevisiae deletion strains, locus YOR136W, strain idh2, hits give low values 0.963 | S. cerevisiae deletion strains, locus YOR144C, strain elg1, hits give low values 0.971 | S. cerevisiae deletion strains, locus YOR184W, strain ser1, hits give low values 1.08 | S. cerevisiae deletion strains, locus YOR231W, strain MKK1, hits give low values 1.07 | S. cerevisiae deletion strains, locus YOR265W, strain rbl2, hits give low values 0.955 | S. cerevisiae deletion strains, locus YOR270C, strain vph1, hits give low values 0.924 | S. cerevisiae deletion strains, locus YOR290C, strain snf2, hits give low values 0.902 | S. cerevisiae deletion strains, locus YOR316C, strain cot1, hits give low values 0.95 | S. cerevisiae deletion strains, locus YPL051W, strain arl3, hits give low values 0.937 | S. cerevisiae deletion strains, locus YPL055C, strain LGE1, hits give low values 1.01 | S. cerevisiae deletion strains, locus YPL078C, strain atp4, hits give low values 0.916 | S. cerevisiae deletion strains, locus YPL240C, strain hsp82, hits give low values 0.963 | S. cerevisiae deletion strains, locus YPL256C, strain CLN2, hits give low values 1.03 | S. cerevisiae deletion strains, locus YPR119W, strain clb2, hits give low values 0.946 | S. cerevisiae deletion strains, locus YPR163C, strain tif3, hits give low values 0.98 | S. cerevisiae deletion strains, locus YPR167C, strain met16, hits give low values 0.959 | S. cerevisiae deletion strains, strain wtn01, hits give low values 1.02 | S. cerevisiae strains, strain wild type, hits give low values 0.98
active: S. cerevisiae deletion strains, locus YLR371W, strain rom2, hits give low values 0.849 | S. cerevisiae deletion strains, locus YNL071W, strain lat1, hits give low values 0.866 | S. cerevisiae deletion strains, locus YNL250W, strain rad50, hits give low values 0.898 | S. cerevisiae deletion strains, locus YPL106C, strain sse1, hits give low values 0.847 | S. cerevisiae deletion strains, locus YPR141C, strain kar3, hits give low values 0.914
